# Most compounds without a hit are left out; they make up all but 2.1% or so of the library.
# Abeta rescue – restores growth of yeast expressing A-beta42 peptide; yeast expressing A-beta42, growth rescue, OD600, 48 h; response scale: 0% DMSO, 100% iron-clioquinol control; Potency, µM (highest dose often 46.1 µM), usual class: activators; 410,000 compounds, 0.063% hits; AID 1347071; also: nearly all actives have a fitted effect of over 55% in size
#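 Yeast A-beta toxicity model in growth medium with pinned compounds, 48 h at 30 C; growth read as absorbance at 600 nm. Normalized to FeCl3/clioquinol equimolar mix (positive) and DMSO (negative).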
# FUS yeast rescue – suppressors of FUS proteinopathy in yeast. S. cerevisiae FUS-expressing, growth rescue, OD600, 24 h. Potency, µM (doses to about 76.6 µM), usual class: activators. 390,000 compounds, 0.24% hits. AID 1347120;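 also: plate controls were DMSO vehicle for no effect and reference control for full effect; nearly all actives have a fitted effect of over 55% in size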
#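 Yeast FUS proteinopathy model; galactose-induced FUS (2%), starting OD 0.005. Cpds in dilution series, 24hr, 30C, 99% humidity. Abs 600 nm growth. Pos ctrl CP55940 (top 92uM final); neg ctrl DMSO.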
# TDP-43 yeast inh – rescues yeast growth from TDP-43 toxicity; Potency, µM (titrated, usually from 46.1 µM), inactives show at the highest dose growth rescue (activation), usual class: activators; TDP-43 expressing yeast growth rescue, BacTiter-Glo, 24 h; 410,000 compounds, 1.8% hits; AID 652104; also: % of control where 0% means no effect; nearly all actives have a fitted effect of over 50% in size
#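 In this qHTS, compounds that restore growth of yeast expressing TDP-43 appear as activators. Cells (OD600=0.02, galactose medium, raffinose-pregrown) are incubated with compound 24 hr at 30 deg C and growth is quantified by BacTiter-Glo.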
# aSyn yeast inh – alpha-synuclein toxicity inhibition in yeast; Yeast expressing alpha-synuclein, growth rescue, BacTiter-Glo, 24 h; Potency, µM (top dose mostly 46.1 µM), without a hit: at the top dose growth rescue (activation), hits mostly activators; 370,000 compounds, 0.14% hits; also: % of control where 0% means no effect; nearly all actives have a fitted effect of over 65% in size
#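 Screening used galactose-induced yeast with toxic alpha-synuclein levels, exposed to compound for 24 hr at 30 deg C. Cell growth, read with BacTiter-Glo luminescence, gave the measured signal.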
# * marks the source's active call; other numbers are inactive results; i = inactive; u = inconclusive; x = no result shown; [ ] = another dose, or the depositor's remark. Calls follow the shape of the dose curve; as a rule, active = well fitted curve in the direction sought with a large enough effect; inconclusive = small, poorly fitted or top-dose-only effect, or another doubt; inactive = no such curve, though single readings can be large; an effect the other way counts as inactive or inconclusive. Potency is read from the fitted curve at half-maximal effect.
SMILES,Abeta rescue,FUS yeast rescue,TDP-43 yeast inh,aSyn yeast inh
COc1cccc(/C=c2/[nH]c(=O)/c(=C\c3cccc(OC)c3OC)[nH]c2=O)c1OC,x,x,x,0%
O=C(Cn1nc(-c2ccccc2)c2ccccc21)Oc1ccccc1,x,i,x,x
CC(=O)Nc1ccc(S(=O)(=O)N2CCN(c3ccc(C)c(C)c3)CC2)cc1,i,i,0%,1%
O=C1CC(c2cc(Br)ccc2F)c2cc3c(cc2N1)CCC3 (stereo unspecified),i,i,-24%,4.5µM*
CN(C)c1ccc(/C=C/c2ccnc3ccc(Cl)cc23)cc1,x,x,x,-14%
COc1cccc(N=C2SC(C(=O)Nc3ccc(F)cc3)CC(=O)N2C)c1 (stereo unspecified),i,i,26%,21%
Cc1c(C(=O)c2ccccc2C(=O)O)sc2ccccc12,i,i,11µM*,1%
CCCCN(CCCC)C1=C(C(=O)c2ccccc2)N(C)S(=O)(=O)c2ccccc21,i,i,6%,16µM*
O=C(COC(=O)/C=C/c1ccco1)NCc1ccc2c(c1)OCO2,i,i,16µM*,-1%
COc1ccc(OCC(=O)Nc2cccc3cccnc23)cc1,i,i,13µM*,x
Clc1ncnc2scc(C3COc4ccccc4O3)c12 (stereo unspecified),i,i,18µM*,5%
CC1C(=O)N2CCCc3cc(S(=O)(=O)Nc4ccc(Br)cc4F)cc1c32 (stereo unspecified),i,i,3%,x
Fc1ccccc1-n1cc(-c2ccccc2)[nH]c1=S,u,i,13µM*,3%
COc1ccc(CC(=O)O/N=C(\N)c2ccncc2)cc1,i,i,9%,2%
COc1ccccc1C(=O)Nc1cc(Cl)ccc1O,i,i,5%,-5%
N/C(=N\OC(=O)CCCOc1ccc(Cl)cc1Cl)c1ccncc1,i,i,u,21%
Cc1cc2nc(C3CCCCC3)c(Cc3ccsc3)n2c(C)c1Br,i,i,20%,3.5µM*
O=C(Oc1cccc(C(=S)N2CCOCC2)c1)c1ccc([N+](=O)[O-])cc1[N+](=O)[O-],i,i,11µM*,-56%
Cc1ccccc1NC(=O)CSc1ccc(-c2cccs2)nn1,i,i,u,x
COc1ccc(C(=O)NCCc2ccccc2)cc1OC,i,i,13%,-2%
CCOc1ccc2nc(N(Cc3cccnc3)C(=O)c3ccco3)sc2c1,i,i,20µM*,x
Cc1nn(C)c(C(=O)Nc2ccn(Cc3c(F)c(F)cc(F)c3F)n2)c1[N+](=O)[O-],i,x,7.9µM*,7%
Cc1ccc(C)c(NC(=O)CCC(=O)OC(C(=O)c2ccccc2)c2ccccc2)c1 (stereo unspecified),i,i,u,10%
C[C@@H]1CCN(C2CC2)S(=O)(=O)c2ccc(N3CC[C@H](O)C3)cc2O1,x,i,x,x
Fc1ccc(CNc2cc(-c3ccccc3)nc3nncn23)cc1,i,u,18µM*,x
SMILES,Abeta rescue,FUS yeast rescue,TDP-43 yeast inh,aSyn yeast inh
Nc1ccc(C#Cc2ccc3c(=O)c4ccccc4oc3c2)cc1,i,i,35µM*,-1%
Cc1cccc(N2CCN(C(=O)C3CCN(C(=O)c4cc5sccc5n4C)CC3)CC2)c1C,u,u,35µM*,x
Cc1ccc(-c2c(NC(=O)c3cccc(C)c3)nc3ncccn23)cc1,x,i,x,x
CNC(=O)Cn1c(=O)c2cccn2c2ccc(F)cc21,i,i,-6%,x
CN(C)c1ccc(NC(=S)NCC2CCCO2)cc1 (stereo unspecified),i,i,8%,0%
COc1ccc(CS(=O)(=O)/C(Cl)=C(/Cl)C(=O)Nc2ccc(OC)nc2)cc1,i,i,13µM*,u
Cc1ccc(C(=O)Nn2c(C)nc3ccccc3c2=O)cc1C,i,i,11µM*,-1%
CN(CC(=O)Nc1cccc(Cl)c1)S(=O)(=O)/C=C/c1ccccc1,i,i,18µM*,u
COc1ccc(CN2C(=O)[C@@H]3C(c4ccccc4Cl)=NO[C@@H]3C2=O)cc1,i,i,u,-5%
O=C(c1sc2cc(F)ccc2c1Cl)N1CCN(c2ccccc2)CC1,i,i,18µM*,0%
CN(C)c1ccc(C2=Cc3ccccc3C2)cc1,x,x,x,-2%
Cc1nc2ncnn2c(C)c1CCC(=O)N1CCN(c2ccc(F)cc2)CC1,i,i,-3%,x
O=C(C[n+]1cc(Br)cc(Br)c1)c1ccc2c(c1)CCCC2,x,x,x,3%
COCCn1c(SCc2cccc([N+](=O)[O-])c2)nc2ccccc2c1=O,i,i,18µM*,2%
CC(=O)OC1CCC2(C)C(CCC3C4CC=C(C(C)=O)C4(C)OC(=O)CC32)C1 (stereo unspecified),i,i,-85%,-19%
COc1ccccc1Cc1c(-c2ccc(OC)c(OC)c2)nc2c(C)cc(Br)cn12,i,u,18µM*,1%
O=C1c2ccccc2CCC12N=NCC2c1ccc(Br)cc1 (stereo unspecified),i,i,13µM*,x
COc1cc(C(=O)NC2CCCCN(Cc3ccc(Cl)cc3)C2=O)cc(OC)c1OC (stereo unspecified),x,i,x,x
Cc1cc(C)c(NC(=O)CNC(=O)COC(=O)Cc2cccs2)c(C)c1,i,i,11µM*,-1%
CC(C)N(C(=O)CSc1nc2ccc(Cl)cc2[nH]1)c1ccccc1,i,i,35µM*,x
C=CCC[C@@H](Cc1ccc(F)cc1)C(=O)OC[C@@H]1CCCN1C(=O)[C@@H](CC=C)CC(=O)N[C@@H](CO)Cc1ccccc1,i,22µM*,13µM*,-1%
COc1cc2c(cc1NC(=O)CSc1nnc(COc3ccccc3)n1Cc1ccco1)oc1ccccc12,x,i,x,x
Cc1cccc(-n2c3nc(=O)n(C)c(=O)c-3cc3c(Cl)cccc32)c1C,i,i,7%,x
COc1ccc(NC(=S)NC(=O)Cc2ccccc2)cc1,u,i,u,1%
Cc1c(C)c(C)c(/C=C/c2ccnc3ccccc23)c(C)c1C,x,x,x,-9%
CCCCSc1nsc(NC(C)=O)n1,i,i,13µM*,x
COc1ccccc1N1CCN(C(=O)c2ccc(-c3ccccc3)cc2)CC1,i,i,18µM*,9%
CC(=C/c1ccccc1)/C=N/n1c(-c2ccco2)n[nH]c1=S,i,i,11µM*,x

# Source: PubChem (National Center for Advancing Translational Sciences (NCATS))
